“And” between values parts separate entries of the source, which are not always exact repeats. Equal values may be shown once. About 83,000 compounds went through this panel and 20% of them were active in at least one assay; those are over-represented in the sample as a whole.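 Negative percent growth values reflect cell death: -40 means 40% of the cells present at the start died, and -100 means all died.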 Unmarked numbers belong to inactive results. The source made the active and inactive calls. The calls were made as follows: active = growth percent below 10; inactive = the rest.

The test system of this assay is NCI-H23 lung. Put plainly: NCI-60 one-dose screen, 48 h (100 = growth as untreated, 0 = no growth, -100 = all killed). Conditions: 10 µM unless noted.
For `COc1ccc(NC2=C(I)C(=O)C(C)=C(C)C2=O)cc1`, the growth was 32.2%.

As to `CC(=O)Nc1cccc(-n2c(COc3ccc(Br)cc3)nc3ccccc32)c1`, the growth was 94% and 107%.

Regarding `CCCSc1nnc(-c2sc3nc4ccccc4n3c2C)o1`, the growth is 111%.

As for `COc1cc(/C=N/NC(=O)c2ccc(OCc3nc4ccc(C)cc4[nH]3)cc2)cc(OC)c1OC`, the growth is 22.3%.

Consider `Cc1ccc(C(=O)Nc2cc(-n3ccnc3)cc(C(F)(F)F)c2)cc1-n1cc(-c2cnc3cccnn23)nn1`, for which the growth was 82%.

Regarding `O=C(Nc1ccc(Cl)c(C(F)(F)F)c1)N1CCN(c2cc(-c3cn(-c4ccccc4)nc3-c3cccc(O)c3)ccn2)CC1`, the growth is -27.3% (active).

As for `COc1cccc(C(N)=Nc2ccc(OCCCCCCCCn3cncn3)cc2)c1`, the growth is 9.5% (active).

For the compound `Nc1nnc(-c2cncc(Br)c2)c(-c2c[nH]c3ccc(Br)cc23)n1`, the growth was 70.7%.

As for `Nc1cc(-c2c[nH]c3ccc(Cl)cc23)nc2cc(-c3c[nH]c4ccccc34)nn12`, the growth is -56% (active).

As for `CN(C)CCOc1ccc(C(=O)C2[C@H](c3ccc(Cl)cc3)[C@@H](c3ccccc3)NC23C(=O)Nc2ccc(Cl)cc23)cc1` (stereo partly specified), the growth was -93.2% (active).

Turning to `O=C(NNC(=S)NC(=O)c1ccccc1)c1ccc(OCc2nc3ccc(Cl)cc3[nH]2)cc1`, the growth was -71.3% (active).

As to `O=C(c1ccc(Cl)cc1)C1[C@H](c2ccccc2Cl)[C@@H](c2ccccc2)NC12C(=O)Nc1ccc(Br)cc12` (stereo partly specified), the growth was -80.5% (active).

With `COc1ccc(CCC2NCCc3c(Br)c4c(c(OC)c32)OCO4)cc1` (stereo unspecified), the growth was -24.7% (active).

In the case of `O=C(Nc1ccc(Br)cc1)Nc1ccc(-c2ccc3c(c2)NC(=O)/C3=C\c2ccc[nH]2)cc1`, the growth was 30.7%.

With `O=C(Nc1ccc(S(=O)(=O)N2CCCCC2)cc1)C(Cl)Cl`, the growth was 103%.

`O=C(N/N=C/c1ccc(Br)o1)c1[nH]c2ccc(Br)cc2c1-c1ccccc1`: the growth is -37% (active).

For `COc1cc(/C=C/C(=O)c2ccc(S(=O)(=O)NCCNc3nc(N(C)C)nc(N4CCOCC4)n3)cc2)cc(OC)c1OC`, the growth is 3.66% (active).

Consider `CCCCNC(=S)Nc1ccc(OCc2nc3ccc(Cl)cc3[nH]2)cc1`, for which the growth is 29.3%.

On to `COc1ccc(-c2cc(C(=O)N=Nc3c(O)[nH]c4ccc(Cl)cc34)c3ccccc3n2)cc1OC`, for which the growth is 92.2%.

Consider `NS(=O)(=O)c1cccc(Nc2nc(SCC(=O)c3ccc(F)cc3)nc3ccccc23)c1`, for which the growth was 5.36% (active).

For the compound `COc1ccc2[nH]c(O)c(N=Nc3nc(-c4ccccc4)cs3)c2c1`, the growth was 23.9%.

With `COc1ccc(OC)c(Cn2cc(C#N)c(N)c2C(=O)c2ccc(Br)cc2)c1`, the growth is 54.4%.

Regarding `CC1=C(C)C(=O)C(N2CCSCC2)=CC1=O`, the growth was 93.9%.

As for `N#Cc1c(-c2ccc(F)cc2)nc(SCc2ccc(F)cc2)nc1N1CCNCC1`, the growth was -61.3% (active).

For the compound `COc1ccc2[nH]cc(-c3cc4nc(-c5cn(C)c6ncccc56)cc(N)n4n3)c2c1`, the growth was 13.9%.

With `O=C1Nc2ccccc2/C1=C\c1ccc(OCC(=O)c2ccc(Br)cc2)cc1`, the growth was 50.9%.

For `Nc1nn2c(-c3cc4ccccc4oc3=O)ccnc2c1N=Nc1ccccc1`, the growth is 12.5%.

As for `O=c1c(-c2nc(-c3ccccc3)c(-c3ccccc3)[nH]2)coc2ccc(F)cc12`, the growth was 60.7%.

Take `Cc1ccccc1Nc1nnc(-c2c[nH]c3ccccc23)o1`: the growth was 28.1%.

Regarding `O=CNc1cccc(-n2cnc3cc(-c4ccc(O)cc4)ccc32)c1`, the growth was 34.6%.

Regarding `CC1(C)CC(=O)C2=C(C1)OC(N)=C(c1nc3ccccc3[nH]1)C2c1ccc(Cl)cc1` (stereo unspecified), the growth is 46.5% and 106%.

In the case of `CN1C(=O)/C(=C\C(=O)c2cc3ccccc3oc2=O)c2ccccc21`, the growth was 46.3%.

Consider `Cc1cc(N=C(N)c2ccccc2)ccc1OCCCCCCCCn1ccnc1`, for which the growth is -28% (active).

Take `Cc1ccc(C2CC(c3ccc(NC(=S)Nc4ccccc4)cc3)=NN2c2ccc(S(N)(=O)=O)cc2)cc1` (stereo unspecified): the growth was 23.6%.

For `COc1cc(CNC(=O)[C@]23CCC(C)(C)CC2C2=CCC4[C@@]5(C)CCC(OC(C)=O)C(C)(C)C5CC[C@@]4(C)[C@]2(C)CC3)ccc1OCc1cn(-c2ccc(Cl)cc2Cl)nn1` (stereo partly specified), the growth was 99%.

`Nc1ccc(-c2ccc3ncnc(N4CCc5cc(F)c(Cl)cc54)c3c2)cn1`: the growth was 29.4%.

Values taken from PubChem BioAssay (NCI).
